# Bioassay records as filed in PubChem.
# Sampled rows, rich in hits. Any-hit rate of the full collection: about 2.4%.
# Pol iota inh – qHTS for Inhibitors of Polymerase Iota; DNA polymerase iota (Homo sapiens), Q9UNA4; Pol iota fluorescent replication assay, 10 min; Potency, µM (highest dose often 115 µM), without a hit: at the highest dose activity, negative = inhibition, actives largely listed as inhibitors; 390,000 tested, 1% active
#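 Fluorescent replication assay read twice, at 0 min and 10 min after adding 50 nM (final) substrate. Enzyme (10 nM) and compounds were first incubated 15 min at room temperature; enzyme-free buffer wells were negative controls.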
# POLH inh – qHTS for Inhibitors of Polymerase Eta | 390,000 tested, 1.2% active | Potency, µM (titrated, usually from 114 µM), without a hit: top-dose activity change, negative = inhibition, hits mostly inhibitors | recombinant Pol eta, fluorescent DNA replication assay | DNA polymerase eta (Homo sapiens), Q9Y253; further: on the % scale 0 is the no-effect control and ±100 the full control effect
#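 Pol eta at 10 nM preincubated with compounds 15 min at room temperature; reaction started with fluorescent substrate (50 nM final) and read kinetically at 0 and 10 min.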
# Pol beta inh – qHTS Assay for Inhibitors of DNA Polymerase Beta; 340,000 tested, 1.3% active; P06746; Pol beta primer extension/strand displacement, fluorescence kinetic; Potency, µM (top dose mostly 114 µM), for inactives: at the top dose activity change, negative = inhibition, hits mostly inhibitors; further: on the % scale 0 is the no-effect control and ±100 the full control effect
#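 Pol beta (10 nM) and compounds were preincubated 15 min at room temperature, then 50 nM substrate (final) started primer extension/strand displacement. Reads were taken at 0 and 10 min; concentration-response data were fitted to a four-parameter Hill equation.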
# FEN1 inhibitor – qHTS Assay for the Inhibitors of Human Flap endonuclease 1 (FEN1). Recombinant FEN1 flap cleavage, fluorescence, 15 min. AID 588795, 2011. Potency, µM (series often up to 114 µM), without a hit: at the highest dose activity change, negative = inhibition, most hits filed as inhibitors. 390,000 tested, 0.35% active. P39748; further: on the % scale 0 is the no-effect control and ±100 the full control effect; nearly all actives have a fitted effect of over 65% in size
#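 Recombinant FEN1 (10 nM) was preincubated with pin-transferred compounds for 15 min at room temperature, then flap DNA substrate (50 nM final) was added. Plates were read at 0 and 15 min, and normalized concentration–response data were fitted to a four-parameter Hill equation.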
# Pol kappa inh – qHTS for Inhibitors of Polymerase Kappa; 400,000 tested, 0.53% active; DNA polymerase kappa (Homo sapiens), Q9UBT6; AID 588579, 2011; Potency, µM (series often up to 107 µM), for inactives: at the highest dose activity, negative = inhibition, most hits filed as inhibitors; purified Pol kappa, fluorescent DNA synthesis assay, 10 min; further: on the % scale 0 is the no-effect control and ±100 the full control effect
#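 Readout: fluorescence, taken kinetically at 0 and 10 min. Conditions: 10 nM Pol kappa, 15 min RT compound preincubation, 50 nM substrate final. Controls: enzyme-free buffer wells.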
# WRN inhibitor – qHTS for Inhibitors of WRN Helicase; Potency, µM (top dose mostly 114 µM), without a hit: top-dose activity change, negative = inhibition, usual class: inhibitors; WRN helicase unwinding, fluorescent forked duplex, kinetic; 360,000 tested, 0.46% active; AID 651768, 2012; Bifunctional 3'-5' exonuclease/ATP-dependent helicase WRN (Homo sapiens), Q14191; further: on the % scale 0 is the no-effect control and ±100 the full control effect; nearly all actives have a fitted effect of over 55% in size
#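 Kinetic red-fluorescence monitoring (525/598 nm) tracks WRN helicase activity after 100 nM fluorophore-quencher forked duplex and 2 mM ATP are added to 20 nM enzyme pretreated 15 min at room temperature with compound.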
# An asterisk follows results filed as active; i = inactive; ? = inconclusive; / = not tested or not shown; [ ] = remark or other dose. The call rests on the fitted dose curve; in most records, active means well fitted curve in the direction sought with a large enough effect; inconclusive means small, poorly fitted or top-dose-only effect, or another doubt; inactive means no such curve, though single readings can be large; an effect the other way counts as inactive or inconclusive. Potency means the concentration at half of the fitted maximal effect.
SMILES,Pol iota inh,POLH inh,Pol beta inh,FEN1 inhibitor,Pol kappa inh,WRN inhibitor
CC1=NN(c2cccc(F)c2)C(=O)/C1=C/c1ccc(N(C)C)cc1,144%,1%,15%,-1%,-2%,-4%
Cc1cc(/C=C(\C#N)c2nc3ccccc3[nH]2)c(C)n1C,?,?,40µM*,-1%,-15%,-22%
CCOc1ccc2ccccc2c1/C=N/NC(=O)c1ccncc1,6%,-4%,20µM*,-25%,-11%,-3%
COc1ccc(-c2nc(-c3cccs3)c(-c3cccs3)[nH]2)cc1OC,-8%,-13%,89µM*,-20%,-23%,3%[57.1 µM]
COC(=O)c1sc2cccc(F)c2c1S(=O)(=O)N1CCN(c2ccc(F)cc2)CC1,29%,-21%,13%,-3%,1%,/
COc1ccccc1CCNC(=O)Cn1ccc2cc(S(=O)(=O)N3CCCCC3)ccc21,89µM*,-6%,2%,?,?,/
Cc1cc2nc3ccc(N(C)C)cc3nc2cc1N,6.3µM*,?,/,?,?,50µM*
CCOc1ccc(NC(=O)CSc2nnc(-c3ccccc3)n2N)cc1,-1%,?,22µM*,-5%,-14%,-21%
Cc1cc(SCc2ccc([N+](=O)[O-])cc2)nc(=O)[nH]1,-1%,25µM*,?,-3%,-14%,-6%[11.6 µM]
COc1cccc(C(=O)Nc2cccc(-c3cn4c(C)csc4n3)c2)c1OC,1%,-9%,-19%,-18%,-3%[60.1 µM],/
Fc1ccc(Nc2ncnc3c2nc2n3CCCCC2)c(F)c1,7%,-4%,46%,-5%,-8%,/
O=S(=O)(Nc1ccccc1)c1ccc(-c2cnc(C3CC3)o2)cc1,79µM*,-13%,5%,-1%,8%,2%
C[C@@H](O)CNC(C)(C)CC(=O)N[C@@H]1CCc2ccccc2N(Cc2ccc(-c3ccccc3-c3nn[nH]n3)cc2)C1=O,/,/,/,/,1%[60.1 µM],/
COc1ccc2nc(N/C(N)=N/C(=S)Nc3c(C)cccc3C)nc(C)c2c1,-10%,-15%,-7%,32µM*,14%,27%
COc1cc(C2NC(=S)NC(c3ccccc3)=C2C(C)=O)cc(Cl)c1OCC(=O)O (stereo not drawn),0%,-8%,-19%,-3%,-16%,-1%
Cc1cc(S(=O)(=O)Nc2ccc(O)c(Sc3nc4ccccc4s3)c2)ccc1Cl,-6%,-11%,5%,-15%,-8%,/
CCN1C(=O)/C(=C/C=C2\N(CC)c3cc(S(=O)(=O)N(C)C)ccc3N2c2ccccc2)SC1=S,?,i,3.5µM*,-19%,?,?
O=C(O)CC(NC(=O)C(c1ccccc1)c1ccccc1)c1ccco1 (stereo not drawn),20%,-4%,1%,12%,-15%,-3%
O=C(CSc1nc2ccsc2c(=O)n1CC1CCC(C(=O)O)CC1)c1ccc(F)cc1 (stereo not drawn),-21%,?,5%,-17%,1%,-10%
Nc1nc(Nc2ccccc2)nc(NC2CCCCC2)c1[N+](=O)[O-],-27%,-17%,-22%,-34%,-15%,79µM*
COc1ccc(OC(C)C(=O)Nc2cccc(OC)c2)cc1 (stereo not drawn),-6%,-9%,-13%,16%,10%,-12%
CC(=O)N1CCN(c2nc(-c3ccco3)c3c(c2C#N)CC(C)(C)SC3)CC1,1%,?,-3%,0%,-17%,-25%
CC1(OC(=O)c2ccco2)C(=O)C=C2C=C(C3CC3)OC=C2C1=O (stereo not drawn),?,45µM*,/,?,79µM*,?
COc1ccc(/C=C/c2ccccc2)cc1C1C2C=CCCC2(C)C(=O)N1Cc1ccccc1 (stereo not drawn),3%,/,/,3%,0%,/
COc1cc(/C=C2/SC(=S)N(C)C2=O)ccc1OC(=O)c1ccco1,-16%,-11%,32%,-2%,-8%,-23%
SMILES,Pol iota inh,POLH inh,Pol beta inh,FEN1 inhibitor,Pol kappa inh,WRN inhibitor
CC(OC(=O)c1ccc(-n2cnnn2)cc1)C(=O)Nc1ccccc1F (stereo not drawn),11%,1%,/,3%,-7%,1%
COc1cc(/C=C2\C(=O)N(c3ccccc3)N=C2C)ccc1Oc1ccc([N+](=O)[O-])cc1[N+](=O)[O-],2µM*,?,-19%,-16%,-23%,-34%
COc1ccc2c(c1)-c1nc(N)sc1CC2,20%,-22%,22%,8%,0%,-1%
N#C/C(=C\c1ccc[nH]1)C(=O)Nc1ccccc1[N+](=O)[O-],71µM*,?,-5%,-15%,?,-15%
O=C(COC(=O)c1n[nH]c2ccccc12)NC(=O)NC1CCCC1,-2%,4%,15%,4%,-1%,-13%
COc1ccccc1NC(=O)Nc1ccnn1C1CCN(C(=O)c2cscn2)CC1,32µM*,-9%,28%,45µM*,40µM*,5%
O=C(O)c1cc(-c2ccc(/C=N/Nc3ccc(Cl)cc3)o2)ccc1Cl,?,?,-20%,-23%,-23%,-9%[11.6 µM]
O=C(O)c1cc(NS(=O)(=O)c2ccc(NC3CCCCC3)c([N+](=O)[O-])c2)cc(C(=O)O)c1,-23%,45µM*,3%,3%,-41%,-7%[11.6 µM]
COc1ccc(C(=O)COC(=O)CCn2c(C)csc2=O)c(OC)c1,/,?,/,/,/,-12%
COc1ccc(-n2c(O)c(/C=N/NS(=O)(=O)c3cc(C)ccc3C)c3ccccc3c2=O)cc1OC,?,?,?,?,?,79µM*
CC(N)(Cc1ccc(O)c(O)c1)C(=O)O (stereo not drawn),?,-3%[57.1 µM],5.6µM*,/,?,/
COc1ccc(C(=O)NCCn2cc(SCc3cc(C)ccc3C)c3ccccc32)cc1,89µM*,-5%,3%,-15%,-9%,/
O=C(Nc1nc(-c2ccccc2)cs1)c1ccccc1NS(=O)(=O)c1ccc(F)cc1,-25%,50µM*,45µM*,-31%,-12%,-4%[11.6 µM]
Cc1ccc(C(=O)NCc2ccc(N(C)C)cc2)cc1NC(=O)c1nsc2ccccc12,-15%,4%,-16%,7%,-15%[60.1 µM],/
CCCCn1cc(S(=O)(=O)c2ccc(C)c(C)c2)c(=O)c2cc(F)c(N3CCN(C)CC3)cc21,32%,-14%,1%,18%,-11%,/
O=C(Nc1ccc2c(c1)nc1n2CCSC1)c1ccco1,32µM*,?,11µM*,-2%,-36%,-20%[57.1 µM]
